# High-throughput results deposited in PubChem by National Center for Advancing Translational Sciences (NCATS).
# The list is not random: actives were taken first. Their share in the collection is about 11%.
# ALDH1A1 inh: ALDH1A1 (human) enzyme inhibition. Purified ALDH1A1, NADH fluorescence, propionaldehyde substrate. Potency, µM (highest dose often 75.3 µM), for inactives: at the highest dose activity, negative = inhibition, usual class: inhibitors. hit rate 7.3% among 220,000. AID 1030;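 also: potency is read from the fitted curve at half-maximal effect; plate controls were no enzyme wells and a reference inhibitor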
# Target sequence (P00352 whole entry, looked up): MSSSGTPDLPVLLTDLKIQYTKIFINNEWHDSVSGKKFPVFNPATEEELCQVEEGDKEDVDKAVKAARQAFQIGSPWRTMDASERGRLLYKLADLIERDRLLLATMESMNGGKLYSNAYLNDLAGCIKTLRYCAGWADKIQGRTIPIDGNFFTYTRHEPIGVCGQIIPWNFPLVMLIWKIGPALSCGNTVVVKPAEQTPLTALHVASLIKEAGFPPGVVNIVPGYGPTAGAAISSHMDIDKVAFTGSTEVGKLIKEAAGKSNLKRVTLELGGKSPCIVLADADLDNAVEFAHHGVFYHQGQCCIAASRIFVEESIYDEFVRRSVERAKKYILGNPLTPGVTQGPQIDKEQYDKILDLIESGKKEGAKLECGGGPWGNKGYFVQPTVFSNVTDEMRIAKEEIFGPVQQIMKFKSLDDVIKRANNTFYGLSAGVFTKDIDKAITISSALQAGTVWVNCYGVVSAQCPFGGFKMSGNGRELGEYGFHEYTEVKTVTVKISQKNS
# HPGD inh: inhibitors of human 15-hydroxyprostaglandin dehydrogenase (HPGD) | Potency, µM, for inactives: at the highest dose activity change, negative = inhibition, usual class: inhibitors | purified HPGD, NADH fluorescence kinetic, PGE2 substrate | hit rate 4.3% among 150,000; also: potency is read from the fitted curve at half-maximal effect
# Target sequence (P15428 whole entry, looked up): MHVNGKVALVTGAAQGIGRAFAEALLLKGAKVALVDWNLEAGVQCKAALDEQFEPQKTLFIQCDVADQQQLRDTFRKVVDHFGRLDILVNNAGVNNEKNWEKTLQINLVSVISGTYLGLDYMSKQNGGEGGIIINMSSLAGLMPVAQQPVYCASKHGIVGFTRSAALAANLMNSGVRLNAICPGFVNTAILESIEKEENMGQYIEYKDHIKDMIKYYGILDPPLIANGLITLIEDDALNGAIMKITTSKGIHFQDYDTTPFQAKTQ
#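 NADH formation kinetics: reaction with 30 uM PGE2 and 1 mM NAD+ (final), 20 nM enzyme, Tris-HCl pH 8 with Tween 20, after 15 min compound preincubation at room temperature. Fluorescence change, last versus first of five reads.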
# IMPase cell inh: membrane-permeable compound that blocks inositol monophosphatase. inhibition (IP1 accumulation), % at 46.1 µM. CHO-M1 cells, IP1 accumulation, HTRF TR-FRET ratio. P97697. 120,000 tested, under 10 active; active = well fitted curve in the direction sought with a large enough effect in the signal ratio, not every such curve was filed as active; inconclusive = small, poorly fitted or top-dose-only effect, or a change in a side signal; inactive = no such curve, though single readings can be large or run the other way; the % refers to the signal ratio;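 also: cells stimulated with carbachol in lithium chloride buffer; plate controls were DMSO basal wells for no effect and reference inhibitor wells for full effect; higher means more IMPase inhibition seen as more IP1 and lower FRET ratio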
#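 Measured: the HTRF emission ratio (665/620 nm) plus the 620 nm donor channel, each fitted to the Hill equation to give AC50. Cells were CHO-M1 given compounds up to 46 uM and a 30 min carbachol stimulation at 37C.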
# IMPase Li cell: membrane-permeable IMPase blocker, potentiated with lithium; CHO-M1 cells, IP1 TR-FRET (IP-One), carbachol + lithium; Potency, µM (series often up to 59.4 µM), for the others: at the top dose activity, negative = IMPase inhibition, most hits filed as inhibitors; hit rate 0.35% among 210,000; active = well fitted inhibition curve with a large enough effect; inconclusive = small, poorly fitted or top-dose-only effect; inactive = no such curve, though single readings can be large or run the other way;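 also: IP1 builds up when IMPase is blocked and the TR-FRET signal falls; potency is read from the fitted curve at half-maximal effect; plate controls were basal vehicle for no effect and high inhibitor control for full effect; nearly all actives have a fitted effect of over 50% in size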
#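 Steps: plate 2000 CHO-M1 cells per well and culture 16–30 h; add compound and lithium; incubate 30 min, 37C; add d2-IP1 tracer and Eu cryptate anti-IP1 antibody in lysis buffer; read after 10 min at room temperature.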
# PNC inhibitor: inhibitors of perinucleolar compartment assembly. PC3M PTB-GFP, PNC prevalence imaging, 16 h; hits give low values. activity change (PNC), negative = inhibition, % at 10 µM. hit rate 3.1% among 140,000. AID 2417;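 active = readout at or below -70, meaning at least 70% loss of cells showing the perinucleolar compartment, a nuclear body marking cancer cells; inconclusive = readout between -30 and a set limit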;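 also: plate controls were DMSO wells for no effect and camptothecin positive control wells for full effect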
#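 PC3M cells stably expressing PTB-GFP, 750–1000 cells/well, treated 16 h at 37 °C with compound (23 nl of library stock), in duplicate. After paraformaldehyde fixation and Hoechst stain, imaged at 20x; PNC prevalence scored by image analysis.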
# Numbers without * were called inactive; ? = inconclusive; · = no result given; [ ] = dose if it differs, or a comment. Unless noted, calls follow the shape of the dose curve; as a rule, active = well fitted inhibition curve with a large enough effect (not every such curve was filed as active); inconclusive = small, poorly fitted or top-dose-only effect, or another doubt; inactive = no such curve, though single readings can be large or run the other way. Unless noted, % is scaled to controls: 0 for no effect and ±100 for the full control effect.
SMILES,ALDH1A1 inh,HPGD inh,IMPase cell inh,IMPase Li cell,PNC inhibitor
CSc1ccc(OC2CCCCC2NS(=O)(=O)c2ccccc2)cc1 (configuration not stated),1.3µM*,-14%,·,7%,-14
O=[N+]([O-])c1ccccc1S(=O)(=O)Oc1ccccc1/C=N/n1cnnc1,-1%,18µM*,·,8%,?
O=S(=O)(NC(=S)NC1CCCCC1)c1cccs1,5.6µM*,·,·,7%,·
Cc1cc(C)cc(N(CC(=O)N2CCc3ccccc32)S(=O)(=O)c2c(C)noc2C)c1,8.9µM*,-14%,3,0%[38.3 µM],-6
COc1ccccc1CN=Cc1[nH]c2ccc(Br)c(Cl)c2c1O,0.79µM*,13µM*,?,7.1µM*,19
O=C(COc1ccccc1)Nc1ccccc1NS(=O)(=O)c1cccs1,-2%,-9%,·,-3%,-100*
COc1cccc(C(=O)Nc2ccc(NC(=O)C(C)(C)C)cn2)c1,18%,-5%,-8,20%[38.3 µM],-84*
CCCCn1c(SCN2C(=O)c3ccccc3C2=O)nc2cc(S(N)(=O)=O)ccc21,28µM*,-14%,-6,-24%[38.3 µM],-19
Cc1cc2sc(C)[n+](CCCOS(=O)(=O)O)c2cc1C,-1%[13.5 µM],-2%,·,2%,·
FC(F)(F)c1cnc(NNC(=S)Nc2cccnc2)c(Cl)c1,2.2µM*,·,·,-4%,·
CC(C)c1ccc(S(=O)(=O)N2CCN(C(=O)c3ccco3)CC2)cc1,?,·,·,-7%,·
Cc1ccc(NS(=O)(=O)c2ccc3nc(-c4ccccc4)[nH]c3c2)c(Cl)c1,·,·,5,·,·
COc1cc2cc(C(c3nnnn3C(C)(C)C)N3CCC(C)CC3)c(=O)[nH]c2cc1OC (configuration not stated),?,?,-3,20%[38.3 µM],-11
C1CN(c2nc3nonc3nc2N2C[C@H]3CC[C@H]2C3)CCS1,?,·,·,13%,·
COc1cc(/C=C\C(=O)N2CCC=CC2=O)cc(OC)c1OC,?,-5%,-1[20.6 µM],1%,·
COc1cc(C2C(C(=O)c3ccc(C)o3)=C(O)C(=O)N2c2cc(C)on2)cc(Br)c1O (configuration not stated),20%,-24%,-3,3%[38.3 µM],-3
C(=N\Nc1nc(-c2ccccc2)cs1)/c1cccnc1,-13%,-15%,-8,1%,-22
Cc1ccc(C(=O)ON=C2CCN(S(=O)(=O)c3ccccc3)CC2)cc1,?,-9%,14,13%[38.3 µM],75
Cn1c(SCc2ccccc2)nnc1C1CCCNC1 (configuration not stated),5%,-2%,-9,26%[38.3 µM],-107*
Cc1c(/C=N\NC(=O)C2COc3ccccc3O2)c2ccccc2n1C (configuration not stated),?,-24%,6,0%,-111*
Cc1cccc(C2(c3cccc(C)c3)CC2C(=O)NCC2CCCO2)c1 (configuration not stated),14%,-8%,·,-1%,-29
CO[C@@H](CCOCc1ccccc1)C[C@H]1O[C@H](C(=O)OC(C)C)C=C[C@@H]1C,-3%,-10%,·,14%,·
Cc1scc(-c2n[nH]c(=S)n2C(C)c2ccccc2)c1C (configuration not stated),?,25µM*,·,14%,-14
COc1ccc(Cl)cc1NC(=S)NCCO,13%,·,·,-4%,·
c1coc(C2Nc3cccc4cccc(c34)N2)c1,25µM*,?,0,32%[38.3 µM],-29
SMILES,ALDH1A1 inh,HPGD inh,IMPase cell inh,IMPase Li cell,PNC inhibitor
O=c1ccc(Oc2nc(N3CCCCC3)nc(N3CCCCC3)n2)n[nH]1,?,-1%,3,-2%[38.3 µM],-100*
CNC(CC(=O)O)C(=O)O (configuration not stated),-2%,-1%,·,-5%,·
COc1ccc(Cl)cc1C(=O)Nc1ccc(S(=O)(=O)N2CCCC2)cc1,?,-22%,-8,-22%[38.3 µM],7
Cc1ccccc1NC(=O)c1sc2nc3c(cc2c1N)CCCC3,·,·,2,·,·
CCCCCNCC(=O)Nc1cccc(C(=O)Nc2cccc(C(F)(F)F)c2)c1,-8%,·,·,1%,·
CN(C)c1ccc(/C=C/C(=O)c2ccccc2)cc1[N+](=O)[O-],?,14µM*,·,6%,-28
COc1cc(C(C)=O)ccc1OCCN1CCC(Cc2ccccc2)CC1,?,·,·,23%,·
COc1ccccc1N1CCN(C(=O)c2ccc3nc(-c4ccco4)c(-c4ccco4)nc3c2)CC1,13µM*,-17%,11,20%,23
CC(=O)N1CCN(c2ccc(NC(=S)NC(=O)COc3ccc(C(C)(C)C)cc3)cc2)CC1,19µM*,-10%,·,15%,34
O=C1C(=C(O)c2ccccc2)C(=O)c2ccccc21,4µM*,-25%,2,2%[38.3 µM],4
C=C1C2=CC(=O)OC(c3ccoc3)[C@]2(C)CCC1[C@]1(C)C=CC(=O)C(C)(C)C1CC(=O)OC (some centres not stated),?,-4%,·,12%,·
O=C(Cn1nnc(-c2ccccc2F)n1)Nc1ccc(C(=O)N2CCOCC2)cc1,-1%,40µM*,-2[1.84 µM],10%[38.3 µM],-11
CCOc1cccc(-c2nnc(SCC(=O)Nc3ccc(OC)c(OC)c3)n2N)c1,-3%,-3%,0,1%[38.3 µM],-108*
CC(C)(C)c1ccc(S(=O)(=O)Nc2ccc(Cc3ccncc3)cc2)cc1,1.1µM*,-11%,·,22%,?
CSc1ccc(/C=N/NC(=O)CN2CCN(Cc3ccc(C)cc3)CC2)cc1,-2%,·,10,·,?
CCC1(C)NC(=O)N(CC(=O)N2N=C(c3ccccc3)CC2c2ccc(OC)cc2)C1=O (configuration not stated),0%,·,-1,·,6
Cc1ccccc1NC(=O)CSc1nnc(Cc2ccccc2)o1,-14%,-15%,2,2%,-100*
COc1cc(C=O)ccc1OCCSc1ccc(C)cc1,?,18µM*,5,-3%[38.3 µM],13
N#C/C(=N\Nc1ccc(S(=O)(=O)N2CCCCCC2)cc1)C(N)=S,8.9µM*,·,·,6%,·
CC(=O)N1CCC2(CCN(Cc3cc(C(F)(F)F)cc(C(F)(F)F)c3)CC2)CC1,6%,-10%,·,0%,·
CCOc1ccc(S(=O)(=O)NC2CCCCCC2)cc1,?,·,·,16%,·
O=C(c1ccco1)N1CCN(C/C=C/c2ccccc2)CC1,?,·,-23,·,18
O=C(CSc1nc2c(sc3ccccc32)c(=O)n1-c1ccccc1)NCc1ccco1,11µM*,-22%,·,?,?
Cc1nc2cnc(N3CCN(C)CC3)nc2n(Cc2ccc(F)cc2)c1=O,?,·,·,23%,·
O=C1CN(C(=O)CSc2nc(-c3ccccc3)cs2)c2ccccc2N1,7%,18µM*,·,2%,-91*
Cc1ccc(C(=O)OC[C@H]2O[C@H](Cl)C[C@@H]2OC(=O)c2ccc(C)cc2)cc1,3%,-4%,·,5%,·
COCC(=O)N1CCC2(CC1)CN(c1cccc(-c3ccccc3)c1)C2,?,?,·,14%,·
Cc1ccc(C(=O)Nc2ccnc(-c3ccncc3)n2)cc1,4%,·,·,-2%,·
Cc1cc(C)nc(NC(=O)C(c2ccccc2)c2ccccc2)n1,-12%,-2%,10,5%[38.3 µM],-6
